In ChEMBL document CHEMBL3988442, “University of Dundee, Small-Polar-MMV Screening Library” (2021) one finds Percent Effect data, which are given here for 39 compounds.

Each structure is given as a SMILES string.

The species entered for the first experiment is Homo sapiens. Nature of the experiment: To identify inhibition of the IFN signalling (Jak-Stat) pathway via expression of an eGFP reporter gene under the control of an IFN-stimulated response element (ISRE) containing MxA promoter. Particulars: 30 µM. Also noted: scale not given: direction of the effect not stated beside the values. It counts as functional. On the technique in general: A reporter such as luciferase makes a cellular process visible.
As for `Cc1nc(CO[C@@H]2CN(Cc3cnn(C)c3)[C@@H]3COC[C@@H]32)cs1`, the Percent Effect stood at 2.98%.

Regarding `CC(=O)N1CCN(Cc2csc(-c3cnn(C)c3)n2)CC1`, the Percent Effect was found to be 3.43%.

In the case of `CC1CN(CC(=O)Nc2nncs2)CCN1c1nccs1` (stereo not drawn), the Percent Effect turned out to be 25.9%.

Take `CC(OCC1CC1)C(=O)N1CCCN(Cc2cnn(C)c2)CC1` (stereo not drawn): the Percent Effect was determined as 6.99%.

As to `O=S(=O)(CCNCc1cccc2c1OCCO2)N1CCOCC1`, the Percent Effect came to 24.3%.

Regarding `Cc1ccccc1[C@@H]1CN(C(=O)c2ccc3[nH]nnc3c2)C[C@H]1C(=O)O`, the Percent Effect amounted to 2.78%.

As to `CC1CCN(C(CNC(=O)CCn2cccn2)c2cccs2)CC1` (stereo not drawn), the Percent Effect was determined as 4.2%.

As to `Cc1ccc(NC2CCN(C(=O)COCC(F)(F)F)CC2)nn1`, the Percent Effect was 12.1%.

`Cn1cc(CN2CCCC3(CCN(c4nncs4)C3)C2)cn1` (stereo not drawn): the Percent Effect was -4.18%.

`Cc1nc(Cn2nc(C3CCNCC3)n(Cc3ccccc3)c2=O)no1`: the Percent Effect is 26.5%.

Regarding `CC(C)(C)c1cnc(CN2CCC(c3ccnn3CCO)CC2)o1`, the Percent Effect stood at 20.2%.

`Cc1nc(COC[C@@H]2CC[C@H]3[C@H](CCN3c3ncccn3)O2)cs1`: the Percent Effect is 8.36%.

Turning to `CC(=O)N(Cc1ncc(C)o1)C1CCN(Cc2noc(C)n2)C1` (stereo not drawn), the Percent Effect was found to be 1.88%.

On to `Cc1cc(CN(C)C2CCCN(Cc3noc(C4CC4)n3)C2)no1` (stereo not drawn), for which the Percent Effect is 15.9%.

As to `COCC1CN(C(=O)C2=CCCCC2)Cc2cnn(CC3CC3)c21` (stereo not drawn), the Percent Effect turned out to be 18%.

In the case of `CC(=O)N1CCCN(C(=O)NCCc2ccc(Cl)s2)CC1`, the Percent Effect is 15.8%.

Take `CCc1nnc(CN(C)c2nc(C3CCCC3)nc3c2cnn3C)o1`: the Percent Effect is 7.5%.

For `COc1ccc(-c2cc(C3CCCCCN3S(=O)(=O)N(C)C)on2)cc1` (stereo not drawn), the Percent Effect stood at 12.8%.

Take `O=C(N[C@@H]1CN(Cc2ccccc2)C[C@@H]2CCCO[C@@H]21)C1CC1`: the Percent Effect is -2.02%.

For `CS(=O)(=O)NCCCNC(=O)c1cccnc1O`, the Percent Effect was 6.15%.

With `Fc1ccc(CNCC2OCCc3cn(CC4CC4)nc32)cc1` (stereo not drawn), the Percent Effect was determined as 9.33%.

For `O=C(c1cccnc1-n1cncn1)N1CCN(CC2CC2)CC1`, the Percent Effect was found to be 1.6%.

As to `COc1ccccc1OC1(C(=O)O)CCN(c2nccnc2C)CC1`, the Percent Effect is -8.06%.

On to `Cc1csc(CNC(=O)NCCc2ccc3c(c2)OCCO3)n1`, for which the Percent Effect came to 8.98%.

On to `CCOCC(O)CN1CCN(C(=O)CC(C)(C)C)CC1` (stereo not drawn), for which the Percent Effect worked out at 0.227%.

For `CN1C(=O)C(c2cccnc2)CC12CCN(C(=O)c1cccn1C)CC2` (stereo not drawn), the Percent Effect is -2.67%.

Take `Cc1ccc(S(=O)(=O)N2C[C@H]3C[C@H](NC(=O)c4ccn(C)n4)[C@H]3C2)cc1`: the Percent Effect was 16.8%.

For the compound `CN(Cc1ccc(F)cc1)C(=O)NCc1nnc2n1CCCCC2`, the Percent Effect turned out to be 15.3%.

Take `O=C(Nc1cc(C(F)(F)F)c[nH]c1=O)N1CCCSCC1`: the Percent Effect was determined as 20.5%.

As to `c1cc(CN2CCN(Cc3cscn3)CC2)cs1`, the Percent Effect amounted to 29.1%.

Take `Cc1noc([C@@H]2C[C@H]3OCC[C@H]3N(S(=O)(=O)c3cccnc3)C2)n1`: the Percent Effect was -3.51%.

With `CCn1cnnc1C1CCN(C(=O)c2ccccc2OC)CC1`, the Percent Effect was 25.9%.

For `O=C(c1ccccc1-c1ccccc1)N1CCOC2(CNCCOC2)C1` (stereo not drawn), the Percent Effect was found to be 1.86%.

On to `COc1ccc(C(=O)N(C)Cc2cccc(C#N)c2)c(OC)c1OC`, for which the Percent Effect turned out to be 1.4%.

As for `CNC(=O)[C@@]12CCCN(c3ncccn3)[C@@H]1CN(C(=O)NC(C)C)C2`, the Percent Effect was determined as 12.8%.

For `O=C1CC(NCc2ccncc2)CN1Cc1cccc(F)c1` (stereo not drawn), the Percent Effect was -9.68%.

In the case of `CS(=O)(=O)NC[C@@H]1OC[C@H]2CN(C(=O)c3ccc[nH]3)CC[C@H]21`, the Percent Effect was -0.978%.

For the compound `Cc1nccn1C1CCCN(C(=O)c2cc3ccccc3[nH]2)C1` (stereo not drawn), the Percent Effect is 27.9%.

Consider `CS(=O)(=O)N1CCC(O)(Cn2c(C3CC3)nc3ccccc3c2=O)CC1`, for which the Percent Effect stood at 11.6%.

The next experiment concerns the target T1, Tyrosyl-tRNA synthetase, putative (Trypanosoma cruzi (strain CL Brener)) (UniProt Q4DSP6).
T1 sequence (whole entry): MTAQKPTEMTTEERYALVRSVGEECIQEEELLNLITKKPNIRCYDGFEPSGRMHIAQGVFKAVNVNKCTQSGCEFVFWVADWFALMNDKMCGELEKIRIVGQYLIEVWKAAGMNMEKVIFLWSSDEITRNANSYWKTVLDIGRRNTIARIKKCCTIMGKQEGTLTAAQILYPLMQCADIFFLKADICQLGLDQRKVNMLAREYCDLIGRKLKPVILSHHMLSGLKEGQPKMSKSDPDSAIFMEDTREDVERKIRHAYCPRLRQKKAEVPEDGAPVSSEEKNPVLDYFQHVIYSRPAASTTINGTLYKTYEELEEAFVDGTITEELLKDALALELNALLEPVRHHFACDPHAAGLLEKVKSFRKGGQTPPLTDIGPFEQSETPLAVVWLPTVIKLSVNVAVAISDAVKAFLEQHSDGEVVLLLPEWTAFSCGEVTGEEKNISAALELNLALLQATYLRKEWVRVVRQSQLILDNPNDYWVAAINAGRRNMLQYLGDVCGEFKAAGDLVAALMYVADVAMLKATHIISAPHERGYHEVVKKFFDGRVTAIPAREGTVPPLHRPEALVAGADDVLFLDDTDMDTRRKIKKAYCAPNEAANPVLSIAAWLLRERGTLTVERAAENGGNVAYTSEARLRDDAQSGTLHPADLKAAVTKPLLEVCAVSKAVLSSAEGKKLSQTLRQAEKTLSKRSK
Description: Trypanosoma cruzi tyrosyl tRNA synthetase (TcYRS) _High Tyrosine SOP. To be noted: 30 µM. It counts as functional. Also noted: scale not given: in the data most compounds retested in dose-response had high values.
For `Cc1nc(CO[C@@H]2CN(Cc3cnn(C)c3)[C@@H]3COC[C@@H]32)cs1`, the Percent Effect was found to be 3.12%.

As for `CC(=O)N1CCN(Cc2csc(-c3cnn(C)c3)n2)CC1`, the Percent Effect was 4.41%.

Consider `CC1CN(CC(=O)Nc2nncs2)CCN1c1nccs1` (stereo not drawn), for which the Percent Effect was found to be 4.95%.

In the case of `CC(OCC1CC1)C(=O)N1CCCN(Cc2cnn(C)c2)CC1` (stereo not drawn), the Percent Effect stood at 5.21%.

In the case of `O=S(=O)(CCNCc1cccc2c1OCCO2)N1CCOCC1`, the Percent Effect was determined as 5.82%.

In the case of `Cc1ccccc1[C@@H]1CN(C(=O)c2ccc3[nH]nnc3c2)C[C@H]1C(=O)O`, the Percent Effect turned out to be 3.12%.

In the case of `CC1CCN(C(CNC(=O)CCn2cccn2)c2cccs2)CC1` (stereo not drawn), the Percent Effect was found to be 6.01%.

As for `Cc1ccc(NC2CCN(C(=O)COCC(F)(F)F)CC2)nn1`, the Percent Effect worked out at 2.08%.

`Cn1cc(CN2CCCC3(CCN(c4nncs4)C3)C2)cn1` (stereo not drawn): the Percent Effect was 1.07%.

For `Cc1nc(Cn2nc(C3CCNCC3)n(Cc3ccccc3)c2=O)no1`, the Percent Effect is 3.7%.

Consider `CC(C)(C)c1cnc(CN2CCC(c3ccnn3CCO)CC2)o1`, for which the Percent Effect is 3.45%.

`Cc1nc(COC[C@@H]2CC[C@H]3[C@H](CCN3c3ncccn3)O2)cs1`: the Percent Effect is 4.25%.

With `CC(=O)N(Cc1ncc(C)o1)C1CCN(Cc2noc(C)n2)C1` (stereo not drawn), the Percent Effect was 8.57%.

As to `Cc1cc(CN(C)C2CCCN(Cc3noc(C4CC4)n3)C2)no1` (stereo not drawn), the Percent Effect turned out to be 1.48%.

Turning to `COCC1CN(C(=O)C2=CCCCC2)Cc2cnn(CC3CC3)c21` (stereo not drawn), the Percent Effect was found to be 7.41%.

`CC(=O)N1CCCN(C(=O)NCCc2ccc(Cl)s2)CC1`: the Percent Effect was 3.12%.

Regarding `CCc1nnc(CN(C)c2nc(C3CCCC3)nc3c2cnn3C)o1`, the Percent Effect worked out at 1.05%.

As for `COc1ccc(-c2cc(C3CCCCCN3S(=O)(=O)N(C)C)on2)cc1` (stereo not drawn), the Percent Effect is -50.5%.

Regarding `O=C(N[C@@H]1CN(Cc2ccccc2)C[C@@H]2CCCO[C@@H]21)C1CC1`, the Percent Effect turned out to be 7.29%.

With `CS(=O)(=O)NCCCNC(=O)c1cccnc1O`, the Percent Effect is 7.92%.

For `Fc1ccc(CNCC2OCCc3cn(CC4CC4)nc32)cc1` (stereo not drawn), the Percent Effect came to 3.24%.

With `O=C(c1cccnc1-n1cncn1)N1CCN(CC2CC2)CC1`, the Percent Effect amounted to 3.7%.

As to `COc1ccccc1OC1(C(=O)O)CCN(c2nccnc2C)CC1`, the Percent Effect worked out at 5.21%.

Take `Cc1csc(CNC(=O)NCCc2ccc3c(c2)OCCO3)n1`: the Percent Effect is 4.76%.

For the compound `CCOCC(O)CN1CCN(C(=O)CC(C)(C)C)CC1` (stereo not drawn), the Percent Effect was determined as 2.46%.

For `CN1C(=O)C(c2cccnc2)CC12CCN(C(=O)c1cccn1C)CC2` (stereo not drawn), the Percent Effect is -3.12%.

Take `Cc1ccc(S(=O)(=O)N2C[C@H]3C[C@H](NC(=O)c4ccn(C)n4)[C@H]3C2)cc1`: the Percent Effect is 2.15%.

As for `CN(Cc1ccc(F)cc1)C(=O)NCc1nnc2n1CCCCC2`, the Percent Effect is 6.4%.

As for `O=C(Nc1cc(C(F)(F)F)c[nH]c1=O)N1CCCSCC1`, the Percent Effect was 6.8%.

As for `c1cc(CN2CCN(Cc3cscn3)CC2)cs1`, the Percent Effect is 2.86%.

`Cc1noc([C@@H]2C[C@H]3OCC[C@H]3N(S(=O)(=O)c3cccnc3)C2)n1`: the Percent Effect came out at 3.12%.

Regarding `CCn1cnnc1C1CCN(C(=O)c2ccccc2OC)CC1`, the Percent Effect amounted to 4.85%.

On to `O=C(c1ccccc1-c1ccccc1)N1CCOC2(CNCCOC2)C1` (stereo not drawn), for which the Percent Effect stood at 5.82%.

With `COc1ccc(C(=O)N(C)Cc2cccc(C#N)c2)c(OC)c1OC`, the Percent Effect stood at 2.97%.

As for `CNC(=O)[C@@]12CCCN(c3ncccn3)[C@@H]1CN(C(=O)NC(C)C)C2`, the Percent Effect is -6.35%.

Consider `O=C1CC(NCc2ccncc2)CN1Cc1cccc(F)c1` (stereo not drawn), for which the Percent Effect was determined as 1.59%.

Regarding `CS(=O)(=O)NC[C@@H]1OC[C@H]2CN(C(=O)c3ccc[nH]3)CC[C@H]21`, the Percent Effect is -265%.

Take `Cc1nccn1C1CCCN(C(=O)c2cc3ccccc3[nH]2)C1` (stereo not drawn): the Percent Effect was -2.46%.

In the case of `CS(=O)(=O)N1CCC(O)(Cn2c(C3CC3)nc3ccccc3c2=O)CC1`, the Percent Effect is -1.07%.
